Test results as given in PubChem BioAssay (NCI).
Where “and” joins values, the source holds several entries; their conditions need not be identical. Equal entries are not always repeated. About 83,000 compounds went through this panel and 20% of them were active in at least one assay; those are over-represented in the sample as a whole.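 How to read the values: 0–100, growth inhibition (40 = 60% inhibited); 0, no net growth; -100 to 0, cell death (-40 = 40% of starting cells died; -100 = all dead).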 Calls of active or inactive are those of the source.

test system: CCRF-CEM leukemia; assay: NCI-60 one-dose screen, 48 h (100 = growth as untreated, 0 = no growth, -100 = all killed); details: 10 µM
Method: Growth inhibition of the CCRF-CEM human tumor cell line is measured as a screen for anti-cancer activity. Cells are grown in 96 well plates and exposed to the test compound for 48 hours. Compounds are tested at a single concentration, which is 10^-5 M for most compounds. The reported endpoint is percent growth (GI% or GIPRCNT), where numbers from 0 - 100% represent growth inhibition, and numbers from -100% - 0 represent cell death. For example, a value of 40 represents 60% growth inhibition. A value of 0 means no net growth occurred over the course of the experiment. A value of -40 indicates 40% of cells at the beginning of the experiment died by the end of the experiment. A value of -100 means all cells are dead at the end of the experiment.
NCI-60 Human Tumor Cell Lines Screen was performed using the standard one-dose NCI protocol, which is described in more detail at https://dtp.cancer.gov/discovery_development/nci-60/default.htm.
Compounds with GIPRCNT values below 10 were considered active. Activity score was based on GIPRCNT using the following formula: […]
Score is 0 for GIPRCNT values of 100 or above, 50 for GIPRCNT values of 0, and 100 for GIPRCNT values of -100.

Structure (SMILES)	growth
CC(=O)OCC1OC(OC(C)=O)C(OC(C)=O)C(OC(C)=O)C1OC(C)=O (stereo not given)	95.2% (inactive) and 110% (inactive)
CC(C)C(C)(C)c1ccc(O)cc1	105% (inactive)
O=C(O)CCCl	93% (inactive)
O=C1c2c(O)ccc(O)c2C(=O)c2c(NCCNCCO)ccc(NCCNCCO)c21	-24.9% (active) and -30.9% (active)
CCCCOC(=O)/C=C\C(=O)NC(N)=O	75.2% (inactive)
N#CC(C#N)N=Nc1ccc(Cl)cc1	28.6% (inactive)
OCC1OC(O)C(O)C(O)C1O (stereo not given)	92.3% (inactive)
CC1CCC2(OC1)OC1CC3C4CC=C5CC(O)CCC5(C)C4CCC3(C)C1C2C (stereo not given)	-55.7% (active)
O=c1n(CC2CO2)c(=O)n(CC2CO2)c(=O)n1CC1CO1 (stereo not given)	32.5% (inactive)
COc1ccc(N/C=C/C2=[N+](C)c3ccccc3C2(C)C)c(OC)c1	90.7% (inactive)
CCc1cc(C)cc(O)c1	98.4% (inactive)
Cc1ccc(S(=O)(=O)c2ccccc2)cc1	11.5% (inactive)
CC(=O)NCC(=O)c1ccc([N+](=O)[O-])cc1	99.5% (inactive)
CC(C)NCC(O)c1ccc(O)c(O)c1 (stereo not given)	90.8% (inactive) and 100% (inactive) and 103% (inactive)
O=C1C=C(Nc2ccccc2)c2ccccc2C1=O	65.8% (inactive) and 94.4% (inactive)
COc1ccc(Nc2ccc3ccccc3c2)cc1	56.9% (inactive)
CCCCNc1ccc(Nc2ccccc2)cc1	24.5% (inactive)
CCCCCCCCCCCCCCCc1ccc(N)c(OC2OC(CO)C(O)C(O)C2O)c1 (stereo not given)	5.48% (active)
O=C1OC(C(O)C(O)CO)C(O)=C1O (stereo not given)	102% (inactive) and 101% (inactive)
CN1CNC(=O)NC1	108% (inactive) and 91.3% (inactive)

Structure (SMILES)	growth
Cc1cc2ccccc2cn1	102% (inactive) and 120% (inactive)
Cc1cc(-c2ccc(N=Nc3ccc4c(S(=O)(=O)O)cc(S(=O)(=O)O)c(N)c4c3O)c(C)c2)ccc1N=Nc1ccc2c(S(=O)(=O)O)cc(S(=O)(=O)O)c(N)c2c1O	85.7% (inactive)
O=C(Cc1ccccc1)c1ccc(O)c(Cl)c1	-27.2% (active)
O=c1[nH]cnc2c1ncn2C1OC(CO)C(O)C1O (stereo not given)	99.5% (inactive) and 90.3% (inactive) and 69.9% (inactive)
c1ccc(-c2nc3ccccc3s2)cc1	101% (inactive)
O=CN1CCCCC1	115% (inactive)
CN(C)CC1CCCCCC(CN(C)C)C1=O (stereo not given)	-23.7% (active)
Cl	106% (inactive)
O=[N+]([O-])c1cccc(SSc2cccc([N+](=O)[O-])c2)c1	50.6% (inactive)
Cc1cc(-c2cc(C)c(O)c(C)c2)cc(C)c1O	82.6% (inactive)
CCCCCCCCCCNC(=O)CI	-47.1% (active)
CC(C)NC(=O)N/C=C(\C#N)C(N)=O	114% (inactive)
O=C1OC(c2ccccc2)=N/C1=C\c1ccccc1	100% (inactive)
CCN(CCNS(C)(=O)=O)c1ccc(N)c(C)c1	35.7% (inactive)
O=C1CSC2=NCCN12	102% (inactive) and 88.1% (inactive)
O=C(O)/C=C\C(=O)Nc1cccc2ccccc12	50.7% (inactive) and 101% (inactive)
Brc1ccc(SSc2ccc(Br)cc2)cc1	8.01% (active)
COc1cc(C(O)C2C(=O)OCC2C2(c3ccc4c(c3)OCO4)SCCCS2)cc(OC)c1OC (stereo not given)	98.2% (inactive)
COc1ccc(C(=O)CC(c2ccccc2)C(C#N)c2ccccc2)cc1 (stereo not given)	84.1% (inactive)
Nc1ccc2c(O)cc(S(=O)(=O)O)cc2c1	74.6% (inactive)
